Laboratory results as given in ChEMBL document CHEMBL5308504, “Tm Shift (DSF) assay results for EUbOPEN Chemogenomics Library” (2023).
Where “and” joins values, the source holds several entries; their conditions need not be identical. Equal values may be shown once.

Legend:
[1] = biological target: Bromodomain-containing protein 4 (Homo sapiens) (UniProt O60885); conditions: Compound concentration 20.0 uM, Protein concentration 2.0 uM, Result type QC Liability
[2] = biological target: T1, Transcription intermediary factor 1-alpha (Homo sapiens) (UniProt O15164); conditions: Compound concentration 20.0 uM, Protein concentration 2.0 uM, Result type QC Liability
T1 sequence (whole entry): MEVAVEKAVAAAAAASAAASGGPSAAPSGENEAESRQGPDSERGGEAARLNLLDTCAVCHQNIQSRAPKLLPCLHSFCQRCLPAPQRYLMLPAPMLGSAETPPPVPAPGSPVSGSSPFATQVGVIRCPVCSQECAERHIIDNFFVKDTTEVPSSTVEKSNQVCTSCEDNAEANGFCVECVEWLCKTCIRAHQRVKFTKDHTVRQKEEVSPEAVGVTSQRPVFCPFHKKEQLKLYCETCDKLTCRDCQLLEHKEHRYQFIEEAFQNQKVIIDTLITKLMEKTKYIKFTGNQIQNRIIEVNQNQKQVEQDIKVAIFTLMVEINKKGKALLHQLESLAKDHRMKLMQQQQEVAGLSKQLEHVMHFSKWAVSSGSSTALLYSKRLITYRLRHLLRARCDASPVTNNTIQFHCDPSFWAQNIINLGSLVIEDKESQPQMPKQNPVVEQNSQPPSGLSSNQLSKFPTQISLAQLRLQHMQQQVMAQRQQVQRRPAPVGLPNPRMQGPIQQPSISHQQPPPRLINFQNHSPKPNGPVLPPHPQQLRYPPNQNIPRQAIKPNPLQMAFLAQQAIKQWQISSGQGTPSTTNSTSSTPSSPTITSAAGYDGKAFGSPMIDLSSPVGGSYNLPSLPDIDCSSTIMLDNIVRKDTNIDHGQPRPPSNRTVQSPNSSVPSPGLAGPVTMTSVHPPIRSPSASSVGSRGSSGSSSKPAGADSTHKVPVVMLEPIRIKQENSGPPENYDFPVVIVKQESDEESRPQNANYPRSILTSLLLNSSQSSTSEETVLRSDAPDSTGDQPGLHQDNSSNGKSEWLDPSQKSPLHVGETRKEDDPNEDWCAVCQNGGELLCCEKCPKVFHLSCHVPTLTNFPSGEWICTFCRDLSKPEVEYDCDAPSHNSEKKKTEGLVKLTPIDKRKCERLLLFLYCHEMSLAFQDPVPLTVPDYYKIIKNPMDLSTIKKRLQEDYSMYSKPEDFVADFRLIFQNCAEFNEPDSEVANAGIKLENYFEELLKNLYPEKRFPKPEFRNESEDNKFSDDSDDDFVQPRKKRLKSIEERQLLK

SMILES	ΔTm [1]	ΔTm [2]
O=C(CCCCCCc1ccccc1)c1ncc(-c2ccccn2)o1	-1.06 °C	-0.23 °C
O=C1CN(c2ccccc2F)C(NCCN2CCOCC2)=C1c1nc2cc(Br)ccc2c(=O)[nH]1	-12.3 °C	0.25 °C
Cn1ncc(NC(=O)c2nc(-c3c(F)cccc3F)sc2N)c1N1CC[C@@H](N)[C@H](F)CC1	-1.02 °C	-1.63 °C
O=C1CCCN1CCNc1nc(Nc2ccc(Cl)c(Cl)c2)ncc1C(F)(F)F	-2.43 °C	-1.81 °C
c1ccc2c(-c3coc4cc(-c5ccc(N6CCNCC6)cc5)cnc34)ccnc2c1	-1.89 °C	-2.14 °C
O=C1COc2cc(C(=O)N(Cc3ccc(C(=O)Nc4ccncn4)cc3)C3CC3)ccc2N1	0.06 °C	-2.92 °C
CN1CCN(c2ccc(-n3cc(-c4ccncc4OCC4CCNCC4)cn3)cc2)CC1	-1.52 °C	-2.76 °C
O=C(O)c1cc(F)c2nc(N3[C@@H]4CC[C@H]3C[C@@H](OCc3c(-c5ccccc5OC(F)(F)F)noc3C3CC3)C4)sc2c1	-7.4 °C	-1.62 °C
CCCCC(C)(O)C/C=C/[C@H]1[C@H](O)CC(=O)[C@@H]1CCCCCCC(=O)O (stereo not given in full)	-1.42 °C	-0.79 °C
O=C1NC(=NCc2cccs2)SC1=Cc1ccc2ncccc2c1	0.38 °C	-1.13 °C
NC(=O)c1ccc(-c2nc(-c3ccc4c(c3)OCCO4)c(-c3ccccn3)[nH]2)cc1	-0.56 °C	-0.21 °C
Cc1c(NC(=O)COc2ccc(Cl)cc2C(=O)c2cc(F)cc(C(F)(F)F)c2)ccc(C(=O)O)c1F	-0.11 °C and -0.42 °C	0.4 °C and 0.46 °C
O=C(Nc1cc2cc[nH]c(=O)c2cc1Cl)[C@H]1CNC[C@@H]1c1cccnc1	-1.63 °C	-2.69 °C
O=C(O)c1cc(-c2ccccc2)ccc1O	-1.31 °C	-1.78 °C
CCCS(=O)(=O)Nc1ccc(F)c(Nc2ncnc3cnc(-n4cnc(C)c4)nc23)c1F	-2.57 °C	-1.9 °C
C=CC(=O)Nc1ccc(C(=O)Nc2[nH]nc3c2CN(C(=O)N[C@H](CN(C)C)c2ccccc2)C3(C)C)cc1	0.61 °C	-2.21 °C
CC(=O)N1CCC(c2ccc(C(=O)NC(=N)N)cc2C(F)(F)F)CC1	-0.62 °C	0.53 °C
CCNC1=N[C@@H]2[C@@H](O)[C@H](O)[C@@H](CO)O[C@@H]2S1	-1.49 °C	-2.58 °C
O=C(O)Cc1cc(I)c(Oc2ccc(O)c(I)c2)c(I)c1	-5.23 °C	-2.6 °C
CCCCCCCC/C=C\CCCCCCCC(=O)NCCO	-1.73 °C	-2.56 °C
CCc1ccc(-c2ncn(CC3(F)CCN(C)CC3)c2-c2ccnc3[nH]ccc23)nc1	-2.66 °C	-2.61 °C
NC(=O)c1ccccc1Nc1nc(-c2ccc(N3CCOCC3)cc2)cc2ncccc12	-2.32 °C	-2.3 °C
CC(=O)Nc1ncc(CN2CCC[C@H](Cc3cc(C)nc(C)c3)C2)s1	0.62 °C	-2.22 °C
CCCc1c(OCCCOc2ccc(OCC(=O)O)cc2)ccc(C(C)=O)c1O	-2.92 °C	-1.6 °C
CNc1nc(Nc2ccc(C(=O)N3CCOCC3)cc2OC)ncc1Cl	-0.71 °C	-2.04 °C

SMILES	ΔTm [1]	ΔTm [2]
Cn1cc(Nc2nccc(N3CC4CCC(C3)N4C(=O)[C@@H]3CC3(F)F)n2)cn1	-1.13 °C	-1.71 °C
COc1cc(CN(CCN)C(=O)N[C@@H](C)c2ccccc2)ccc1OCc1ccccc1	-1.26 °C	-0.9 °C
N#Cc1ccc(C#CC[C@@H](C#N)NC(=O)[C@H]2CCCCN2)cc1F	-1.11 °C	0.64 °C
CCN(C(=O)c1cc(F)ccc1Oc1cncnc1N1CC2(CCN(C[C@H]3CC[C@H](NS(=O)(=O)CC)CC3)CC2)C1)C(C)C	-1.64 °C	-1.14 °C
O=C(CNC(=O)c1ccc(-c2ccccc2)cc1)NC1CCCc2ccccc21 (stereo not given)	-5.93 °C	2.55 °C
c1ccc(C(OC2CCN(CCCc3nnn[nH]3)CC2)c2ccccc2)cc1	-1 °C	-0.6 °C
N[C@@H]1CCCN(c2c(/C=C3\SC(=O)NC3=O)cccc2-c2ccccc2)C1	-2.91 °C	-2.28 °C
O=c1[nH]c(CS[C@H]2CC[C@H](O)CC2)nc2cc(OCC3CC3)cc(F)c12	-0.97 °C	-3.28 °C
C[C@@]1(Cc2ccc(C#N)cc2)C(=O)N(c2cc(Cl)cc(Cl)c2)c2ncc(C(=O)NC3(c4nc(C5CCC5)no4)CC3)n21	10.3 °C	0.39 °C
N#CN1CC[C@H](C(=O)Nc2nc3c(s2)CN(C(=O)CN=[N+]=[N-])CC3)C1	-0.19 °C	-1.13 °C
O=C(N[C@H]1CCC[C@H](CO)C1)C1CCN(c2nc3cc(Cl)c(-c4ccc(Cl)cc4)cc3o2)CC1	-3.15 °C	1.95 °C
CNC(=O)c1cccc(-c2ccc3c(N4CCOC[C@@H]4C)nc(N4CCOC[C@@H]4C)nc3n2)c1	-1.42 °C	-1.47 °C
CC(C)(O)CNC(=O)N1C(=O)N(c2cccc(C(F)(F)F)c2)C2=C(C(=O)CC2)[C@@H]1c1ccc(C#N)cc1	-0.6 °C	0.83 °C
COc1ccccc1N1CCN(c2ncnc3c2cnn3-c2ccccc2)CC1	0.01 °C	0.1 °C
Cc1ccc(-c2cn3nc(C(=O)NC4(c5ccc(F)cc5)CN(C)C4)c(C(C)C)c3c(=O)[nH]2)cc1C	-24.1 °C	0.46 °C
CO[C@H]1C[C@@H]2CC[C@@H](C)[C@@](O)(O2)C(=O)C(=O)N2CCCC[C@H]2C(=O)O[C@H]([C@H](C)C[C@@H]2CC[C@@H](O)[C@H](OC)C2)CC(=O)[C@H](C)/C=C(\C)[C@@H](O)[C@@H](OC)C(=O)[C@H](C)C[C@H](C)/C=C/C=C/C=C/1C	-2.02 °C	-0.81 °C
COc1ccccc1Nc1nc(-c2nn(Cc3c(F)cc(OCCCO)cc3F)c3ccccc23)ncc1OC	-0.6 °C	-1.94 °C
Cc1n[nH]c2ncc(C(=O)N3CCC[C@H]3c3ccc(Cl)cc3)cc12	0 °C	-1.73 °C
COc1cc(-c2cc3ncccc3c(O[C@@H](C)[C@H]3CNC(=O)C3)n2)cc(OC)c1OC	1.39 °C	0.27 °C
Cn1nc(C(=O)NCc2ccc(C(=O)O)cc2)cc1-c1ccc2[nH]ccc2c1	-0.1 °C	0.43 °C
C=CC(=O)Nc1cccc(C)c1Nc1ncc2cc(-c3c(Cl)c(OC)cc(OC)c3Cl)ccc2n1	0.13 °C	0 °C
C=C1/C(=C\C=C2/CCC[C@]3(C)[C@@H]([C@H](C)CCCC(C)(C)O)CC[C@@H]23)C[C@@H](O)C[C@@H]1O	-7.29 °C	-4.59 °C
CCCCOc1c(C(=O)c2c(F)cc(C)cc2F)c[nH]c2nncc1-2	-0.5 °C	-1.46 °C
CN(C)C/C=C/C(=O)Nc1cc2c(Nc3ccc(F)c(Cl)c3)ncnc2cc1OC[C@@H]1CCCO1	-0.58 °C	-0.17 °C
O=C(Nc1ccc(OC(F)(F)Cl)cc1)c1cnc(N2CC[C@@H](O)C2)c(-c2cc[nH]n2)c1	0 °C	-3.05 °C
